Measurements taken from PubChem BioAssay AID1421 (Emory University Molecular Libraries Screening Center, 2008).
The campaign covered roughly 1,300 compounds. About 140 (11%) were called active. How the calls were made is not given here. These entries were drawn from the full list. Potency and affinity values are given separately.

Molecular target: Prostaglandin E2 receptor EP2 subtype (Homo sapiens) (UniProt P43116)
Experiment: compounds shifting PGE2 potency at EP2 – cell-based, human EP2, PGE2 EC50 shift, dose response (AID 1421)
Details: EP2-expressing cells, PGE2 EC50 shift by compound; at 20 µM

Chain of Prostaglandin E2 receptor EP2 subtype (Homo sapiens) (P43116 whole entry, looked up): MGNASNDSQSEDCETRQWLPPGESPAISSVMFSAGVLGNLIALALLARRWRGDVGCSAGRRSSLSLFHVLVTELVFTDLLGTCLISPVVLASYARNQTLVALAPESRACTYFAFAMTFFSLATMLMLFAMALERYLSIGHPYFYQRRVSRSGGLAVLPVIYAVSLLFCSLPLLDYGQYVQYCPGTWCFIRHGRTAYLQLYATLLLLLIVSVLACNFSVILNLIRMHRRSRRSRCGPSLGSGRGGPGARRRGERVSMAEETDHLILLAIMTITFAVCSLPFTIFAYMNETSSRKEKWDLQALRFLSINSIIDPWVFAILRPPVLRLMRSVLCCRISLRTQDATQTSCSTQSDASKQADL

PGE2 EC50 with compound, inactive:
CCSc1nnc(-c2ccc(Cl)cc2)c2ccccc12 2.31 nM
Cc1cccc(/C=N/Nc2cc(N3CCOCC3)nc(N3CCOCC3)n2)c1 0.59 nM
COc1ccc2c(-c3ccccc3)cc(N3CCOCC3)nc2c1 0.43 nM
COc1ccc(C2=Nn3c(nnc3C3CCCCC3)SC2)cc1OC 0.48 nM
CCOC(=O)C1=C(CC)OC(N)=C(C#N)C1c1ccsc1 (stereo not given) 0.52 nM
CCn1c2ccc(Cl)cc2c2nc3ccccc3nc21 0.4 nM
O=c1c2ccccc2nc(/C=C/c2ccccc2)n1CCc1ccccc1 0.1 nM
C=CCOc1c(Br)cc(/C=N/n2c(CC)n[nH]c2=S)cc1Br 0.13 nM
CC(C)c1nc(N2CCN(C(=O)c3ccccc3)CC2)c(C#N)c2c1COC(C)(C)C2 0.35 nM
Cc1nc2ccccn2c1C(=O)CSc1ccc(Cl)cc1Cl 5.69 nM
Cc1cc(C(=O)NCC(c2ccco2)N(C)C)no1 (stereo not given) 0.8 nM
O=S(Cc1cc(Sc2ccccc2)nc(-c2ccccc2)n1)c1ccccc1 (stereo not given) 0.32 nM
CCOC(=O)c1cc2sc(C)cc2n1C(C)C(=O)OCC (stereo not given) 0.35 nM
CCOC(=O)c1c(-c2ccc(C)cc2)csc1NC(=O)c1ccc(N2C(=O)CCC2=O)cc1 0.29 nM
CCOC(=O)c1c(NC(=O)c2ccncc2)sc(C)c1C 0.45 nM
CCOC(=O)c1oc2ccccc2c1NC(=O)c1cccc(OC)c1OC 0.43 nM
CCOC(=O)c1[nH]c2ccc(OC)cc2c1NS(=O)(=O)c1ccc(Cl)s1 0.39 nM
CCOC(=O)CNC(=O)c1ccc2c(c1)OCCO2 0.46 nM
Cc1ccccc1Cn1c(-c2cncs2)nc2ccccc21 0.55 nM
c1ccc(CCc2ccccc2-c2nc(-c3cccnc3)no2)cc1 0.18 nM
CCOC(=O)c1c(NC(=O)CSc2nnc(N)s2)sc(C)c1-c1ccc(C)cc1 0.35 nM
Cc1cccc(N=N/C(=C\O)C(=O)c2ccc(Br)cc2)c1 0.18 nM
Cc1cc(C)c(S(=O)(=O)O)c(C)n1 0.61 nM
COC(=O)c1[nH]c2ccccc2c1NS(=O)(=O)c1ccc(F)c(C)c1 0.41 nM
Cn1c(=O)[nH]c(=O)c2c1nc(CN1CCN(c3ccccc3F)CC1)n2CCCc1ccccc1 0.47 nM
S=c1[nH]nc(-c2ccc(Br)o2)n1Cc1ccccc1 0.8 nM
Cn1c(=O)c(NCCc2ccccc2)c2c3c(cccc31)C(=O)c1ccccc1-2 0.58 nM
Cc1ccc2c3c(cccc13)-c1ccccc1C2=O 0.36 nM
NC(=O)CSc1nnc(-c2cccc(S(=O)(=O)N3CCOCC3)c2)n1C1CCCCCC1 0.63 nM
Cc1noc(C)c1CSc1nc2sc3c(c2c(=O)n1C)CCCC3 0.89 nM
CCCSc1nc(N2CCCC2)c2c(c1C#N)CC(C)(C)OC2 0.26 nM
Cc1cc2ccc(C)c(C)c2nc1SCC#N 0.35 nM
C=CCn1c(CCc2cc(C(C)(C)C)c(O)c(C(C)(C)C)c2)n[nH]c1=S 0.58 nM
OCCCNc1nc(-c2ccc(Cl)cc2)nnc1-c1ccc(Br)cc1 1.44 nM
CC(OC(=O)c1oc2ccccc2c1COc1ccccc1)C(=O)NC(N)=O (stereo not given) 0.23 nM
Cc1onc(-c2ccccc2Cl)c1-c1nc(-c2ccncc2)no1 0.49 nM
CCOc1ccccc1NC(=O)c1ccccc1-c1nc(-c2ccccc2)no1 0.4 nM
Cc1nn2c(N3CCN(C(=O)c4ccco4)CC3)cc(C(C)(C)C)nc2c1-c1ccccc1 1.08 nM
Cc1ccc(NCc2n[nH]c(=S)n2Cc2ccccc2)cc1Cl 0.64 nM
O=C(O)/C=C/c1ccccc1Oc1ccc(Cl)cc1Cl 1.45 nM
COc1cc2c(cc1OC)-c1cc(Nc3ccc4c(c3)OCCO4)nc(=O)n1CC2 0.72 nM
COc1ccc(OC)c(/C=C/C(=O)N2CCCc3ccccc32)c1 0.28 nM
C=C(C)Cn1c(C)cc(C)c(S(=O)(=O)c2ccc(C)cc2)c1=O 0.32 nM
COC(=O)c1c(NC(=O)CSc2nnc(-c3ccco3)n2Cc2ccccc2)sc(C)c1C 0.82 nM
CCc1cc2cc3c(cc2nc1SCC(=O)OC(C)C)OCO3 0.14 nM
O=c1[nH]c2ccc(Br)cc2c(-c2ccccc2)c1N1CCOCC1 0.39 nM
CCOC(=O)C1CCN(c2c(C(=O)c3ccccc3)cnc3ccc(Cl)cc23)CC1 0.39 nM
O=c1[nH]c2ccc(Cl)cc2c(-c2ccccc2)c1N1CCN(c2ccccn2)CC1 0.62 nM
CCOC(=O)C1CCN(c2c(C(=O)c3ccccc3)cnc3ccc(CC)cc23)CC1 0.81 nM
O=C(Nc1cccc2cccnc12)c1ccc(Br)o1 0.36 nM
CCOP(=O)(OCC)c1nc(/C=C/c2ccccc2)oc1NCc1ccccc1 0.52 nM
CC1CCCN(C(=O)CSc2cnc3ccccc3n2)C1 (stereo not given) 1.42 nM
CCOC(=O)c1c(N)sc2c1CCC(CC)C2 (stereo not given) 0.46 nM
COCC(=O)Nc1sc2c(c1C(=O)OC)CCC(C)C2 (stereo not given) 0.38 nM
CCn1nnnc1SCC(=O)Nc1cccc(C)n1 1.23 nM
COc1cccc(C2=NN(C(=O)c3cccs3)C(O)(C(F)(F)F)C2)c1 (stereo not given) 0.25 nM
S=C(Nc1ccccc1Cl)N(Cc1ccccc1)Cc1ccccn1 0.41 nM
CN(C)c1nccc(N(Cc2ccccc2)Cc2ccccc2)c1C#N 0.29 nM
Cc1ccc(C(C)C)c(OCCn2c(=O)oc3ccccc32)c1 0.33 nM
CC(C)(C)C1CCc2onc(C(=O)Nc3cccnc3)c2C1 (stereo not given) 0.4 nM
